Results reported in PubChem BioAssay (EPA / NIEHS).
Results filed as inconclusive are left out. Activity calls are given as the source filed them. Rule for the calls, unless noted: active = hit-call score of the fitted dose curve at least 0.9, where 1 is the maximum; inconclusive = response in the unintended direction; inactive = score below 0.9.

How the values were obtained:
THRB (gene 7068) [1] = target: THRB (gene 7068) (UniProt P10828); experiment: TOX21_TRB_COA_Agonist_Followup_ratio: Tox21 Thyroid Hormone Receptor beta Agonism through Coactivator Recruitment Follow-Up Assay, Ratio (AID 2283963; active = hit-call score of the fitted dose curve at least 0.9, where 1 is the maximum; inactive = score below 0.9)
Method in brief: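 GST-TRb LBD 5.0 nM + 0.10% BSA + cpd; add fluorescein-SRC-2 200 nM / Tb anti-GST Ab 2 nM; TR-FRET ex 340, em 520:495; norm DMSO 0%, T3 100%.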

[2] = target: Retinoic acid receptor RXR-alpha (Homo sapiens) (UniProt P19793); experiment: TOX21_TR_RXR_BLA_Agonist_Followup_ratio: Tox21 Thyroid Hormone Receptor beta Retinoid X Receptor alpha (RXRa) Agonism Beta-lactamase (BLA) Follow-Up Assay, Ratio (AID 2283968)
Method in brief: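 Agonism is scored as an increase in the 460:530 nm beta-lactamase substrate ratio over DMSO in RXRa-UAS-bla HEK293T cells exposed for 16 h to 11 compound concentrations.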

[3] = TOX21_TR_RXR_BLA_Agonist_Followup_viability: Viability Assessment in the Tox21 Thyroid Hormone Receptor beta Retinoid X Receptor alpha (RXRa) Agonism Beta-lactamase (BLA) Follow-Up Assay (AID 2283970)
Method in brief: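 Luminescent ATP read (CellTiter-Glo) after 16h exposure of RXRa-UAS-bla HEK293T cells at 37C/5% CO2. Activity normalized to DMSO; signal loss scored as reduced viability.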

[4] = CCTE_Harrill_HTTr_Viability_DMEM_6hr: (Pilot) CCTE's 6-hour Cell Viability Assessment for the High-Throughput Transcriptomics (HTTr) Platform, in MCF-7 cells cultured in DMEM + 10% fetal bovine serum, Harrill Lab (AID 2283973; active = hit-call score of the fitted dose curve at least 0.9, where 1 is the maximum; inactive = score below 0.9)
Method in brief: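 Propidium iodide uptake imaged by high-content analysis after six hours of chemical treatment in an eight-concentration series. Cells: MCF-7 grown in DMEM with 10% fetal bovine serum; DMSO as baseline.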

[5] = CCTE_Harrill_HTTr_Viability_DMEM_12hr: (Pilot) CCTE's 12-hour Cell Viability Assessment for the High-Throughput Transcriptomics (HTTr) Platform, in MCF-7 cells cultured in DMEM + 10% fetal bovine serum, Harrill Lab (AID 2283974; active = hit-call score of the fitted dose curve at least 0.9, where 1 is the maximum; inactive = score below 0.9)
From the text: (§1) This is a cell-based assay that evaluates cell viability using high content imaging to evaluate membrane integrity using propidium iodide dye exclusion in a 384 well format.One of seven assay components measured from the CCTE_Harrill_HTTr_Viability assay. This was part of a pilot experiment. This is a cell-based assay that evaluates cell viability in MCF-7 cells cultured in DMEM + 10% fetal bovine serum. High content imaging is used to evaluate membrane integrity using propidium iodide dye exclusion. Measurements are taken at 12 hours after chemical dosing in 384-well format.The assay component endpoint CCTE_Harrill_HTTr_Viability_DMEM_12hr was analyzed with bidirectional fitting relation to DMSO as the negative control and baseline of activity. Using a type of viability reporter to understand changes in cytotoxicity, gain-of-signal activity can be used to evaluate membrane integrity using propidium iodide dye exclusion. To generalize the intended target to other relatable targets, this assay endpoint is annotated to cell cycle, where the subfamily is cytotoxicity.
(§2) Chemicals were tested in MCF7 cells in an eight point dilution series with a twelve hour exposure duration.

[6] = CCTE_Harrill_HTTr_Viability_DMEM_24hr: (Pilot) CCTE's 24-hour Cell Viability Assessment for the High-Throughput Transcriptomics (HTTr) Platform, in MCF-7 cells cultured in DMEM + 10% fetal bovine serum, Harrill Lab (AID 2283975; active = hit-call score of the fitted dose curve at least 0.9, where 1 is the maximum; inactive = score below 0.9)
From the text: as §1, with “24” for “12”, “CCTE_Harrill_HTTr_Viability_DMEM_24hr” for “CCTE_Harrill_HTTr_Viability_DMEM_12hr”
Chemicals were tested in MCF7 cells in an eight point dilution series with a twenty-four hour exposure duration.

[7] = CCTE_Harrill_HTTr_Viability_PRF_DMEM_6hr: (Pilot) CCTE's 6-hour Cell Viability Assessment for the High-Throughput Transcriptomics (HTTr) Platform, in MCF-7 cells cultured phenol red-free DMEM + 10% charcoal-stripped fetal bovine serum, Harrill Lab (AID 2283976; active = hit-call score of the fitted dose curve at least 0.9, where 1 is the maximum; inactive = score below 0.9)
Method in brief: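 Membrane integrity by high-content imaging of propidium iodide uptake, six hours after dosing with eight concentrations. Cells: MCF-7 grown in phenol red-free DMEM plus 10% charcoal-stripped serum; DMSO serves as baseline for bidirectional fits.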

[8] = CCTE_Harrill_HTTr_Viability_PRF_DMEM_12hr: (Pilot) CCTE's 12-hour Cell Viability Assessment for the High-Throughput Transcriptomics (HTTr) Platform, in MCF-7 cells cultured in phenol red-free DMEM + 10% charcoal-stripped fetal bovine serum, Harrill Lab (AID 2283977; active = hit-call score of the fitted dose curve at least 0.9, where 1 is the maximum; inactive = score below 0.9)
From the text: This is a cell-based assay that evaluates cell viability using high content imaging to evaluate membrane integrity using propidium iodide dye exclusion in a 384 well format.One of seven assay components measured from the CCTE_Harrill_HTTr_Viability assay. This was part of a pilot experiment. This is a cell-based assay that evaluates cell viability in MCF-7 cells cultured in phenol red-free DMEM + 10% charcoal-stripped fetal bovine serum. High content imaging is used to evaluate membrane integrity using propidium iodide dye exclusion. Measurements are taken at 12 hours after chemical dosing in 384-well format.The assay component endpoint CCTE_Harrill_HTTr_Viability_PRF_DMEM_12hr was analyzed with bidirectional fitting relation to DMSO as the negative control and baseline of activity. Using a type of viability reporter to understand changes in cytotoxicity, gain-of-signal activity can be used to evaluate membrane integrity using propidium iodide dye exclusion. To generalize the intended target to other relatable targets, this assay endpoint is annotated to cell cycle, where the subfamily is cytotoxicity.
as §2

THRB (gene 7068) [9] = target: THRB (gene 7068) (UniProt P10828); experiment: TOX21_TRB_COA_Antagonist_Followup_ratio: Tox21 Thyroid Hormone Receptor beta Antagonism through Coactivator Recruitment Follow-Up Assay, Ratio (AID 2283967)
Method in brief: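 Coactivator recruitment to the GST-tagged TRb ligand-binding domain (5.0 nM) was read as the 520/495 nm TR-FRET ratio, using 200 nM fluorescein SRC-2 peptide and 2 nM terbium anti-GST. Scaled between DMSO and T3 wells; loss of signal fitted.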

[10] = target: Retinoic acid receptor RXR-alpha (Homo sapiens) (UniProt P19793); experiment: TOX21_TR_RXR_BLA_Antagonist_Followup_ratio: Tox21 Thyroid Hormone Receptor beta Retinoid X Receptor alpha (RXRa) Antagonism Beta-lactamase (BLA) Follow-Up Assay, Ratio (AID 2283972)
Method in brief: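 Compounds were tested in triplicate at 11 concentrations on RXRa-bla HEK293T cells for 16 h. Substrate cleavage ratio, normalized to DMSO, gave the endpoint.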

Measured: outcome

Retinoic acid receptor RXR-alpha (Homo sapiens), sequence (P19793 whole entry, looked up): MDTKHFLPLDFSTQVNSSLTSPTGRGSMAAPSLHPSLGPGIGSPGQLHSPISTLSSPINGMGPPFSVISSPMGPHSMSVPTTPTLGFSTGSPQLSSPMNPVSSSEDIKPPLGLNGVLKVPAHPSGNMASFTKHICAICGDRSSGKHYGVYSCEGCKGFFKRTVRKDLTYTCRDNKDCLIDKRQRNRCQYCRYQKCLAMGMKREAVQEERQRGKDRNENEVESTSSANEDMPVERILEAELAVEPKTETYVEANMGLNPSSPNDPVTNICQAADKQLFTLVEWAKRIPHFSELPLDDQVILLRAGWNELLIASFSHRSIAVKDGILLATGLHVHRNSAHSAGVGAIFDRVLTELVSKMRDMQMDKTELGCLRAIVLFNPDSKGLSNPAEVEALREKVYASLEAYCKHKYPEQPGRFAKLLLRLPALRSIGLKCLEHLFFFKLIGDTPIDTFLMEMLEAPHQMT
THRB (gene 7068), sequence (P10828 whole entry, looked up, the tested form may be a part): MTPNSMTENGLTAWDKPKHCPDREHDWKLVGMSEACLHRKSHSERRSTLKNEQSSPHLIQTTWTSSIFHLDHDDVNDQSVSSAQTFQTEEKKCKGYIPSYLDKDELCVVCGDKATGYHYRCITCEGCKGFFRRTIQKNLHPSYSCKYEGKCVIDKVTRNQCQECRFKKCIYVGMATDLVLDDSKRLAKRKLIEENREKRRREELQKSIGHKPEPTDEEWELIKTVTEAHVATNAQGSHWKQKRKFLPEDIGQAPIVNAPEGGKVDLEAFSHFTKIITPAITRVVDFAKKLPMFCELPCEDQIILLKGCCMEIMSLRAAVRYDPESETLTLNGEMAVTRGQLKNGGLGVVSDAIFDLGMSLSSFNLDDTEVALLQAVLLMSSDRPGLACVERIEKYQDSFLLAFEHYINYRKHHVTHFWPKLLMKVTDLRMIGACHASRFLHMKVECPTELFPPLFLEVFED

Clc1ccc(Cl)c(Cl)c1
inactive: THRB (gene 7068) [1] | [2] | [3]

CS(=O)(=O)NC(=O)c1cc(Oc2ccc(C(F)(F)F)cc2Cl)ccc1[N+](=O)[O-]
inactive: [4] | [5] | [6] | [7] | [8]

Cc1ccc(N)cc1
inactive: THRB (gene 7068) [1] | [2] | [3]

COC(=O)Nc1nc2ccccc2[nH]1
inactive: THRB (gene 7068) [9] | [10]

CN(C)c1ccc(C(=O)c2ccc(N(C)C)cc2)cc1
inactive: THRB (gene 7068) [9] | [10]
